Compound activity deposited in PubChem BioAssay by several laboratories.
An excerpt weighted towards active compounds, which were near 4.3% of everything screened.
TRPM1 prom inh: reduces MITF-dependent TRPM1 promoter luciferase signal. SK-MEL-5 TRPM1 promoter luciferase, 24 h. 0.83% of 330,000 active. AID 488899. inhibition, % at 12.5 µM;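 active means mean inhibition across replicates of 60% or more, whatever share of single replicates reaches that level; inconclusive means some that reach 60%, reason not given; inactive means mean inhibition across replicates below 60%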
HIF-2a inh: blocks HIF-2a reporter activity; inhibition, % at 18.8 µM; 786-0 RCC cells HIF-2a reporter, luciferase luminescence, overnight; 0.72% of 360,000 active;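 active means inhibition of the luminescence signal of 40% or more relative to plate controls, in a single-dose primary screen at 18.75 µM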
Peg3 promoter: Peg3 promoter activity inhibition. HeLa PEG-Prom luciferase reporter, luminescence, overnight. inhibition, % at 20 µM. 1.7% of 360,000 active;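 active means inhibition of at least 50% at 20 µM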
KKLEB cytotox: reduces viability of KKLEB cystic fibrosis airway cells; activity change (cytotoxicity), % at 5 µM; KKLEB CF airway cells viability, ATPlite luminescence, overnight; hits give low values; cells stimulated with P. aeruginosa culture filtrate; 0.36% of 360,000 active;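 active means corrected activity change at or below -50% at 5 µM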
CHOP inh: inhibitors of CHOP induction in ER stress response | CHO-K1 CHOP-promoter luciferase, tunicamycin-induced, 15-18 h | inhibition, % at 10 µM | 3.8% of 220,000 active | AID 2732;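 active means compounds that reduced the stress-induced luciferase reporter signal by more than about 70% of percent inhibition, limit read from the data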
CF NFkB inh: inhibitors of cystic fibrosis induced NF-kB. KKLEB NF-kB-GFP reporter, PAF-induced, GFP fluorescence overnight. inhibition, % at 5 µM. 0.86% of 360,000 active. AID 588850;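 active means at least 50% inhibition at 5 µM, scaled per plate between neutral and stimulator controls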;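 further: PAF is a Pseudomonas aeruginosa culture filtrate used as stimulus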
Large screens that a line does not name were inactive.

COc1ccccc1Nc1nnc(SCC(=O)c2c(N)n(C3CC3)c(=O)[nH]c2=O)s1	none (no result: CHOP inh)
CCN(Cc1ccccc1)C(=O)CCS(=O)(=O)c1cc2c(cc1Cl)NC(=O)CO2	none (no result: TRPM1 prom inh, CHOP inh)
Brc1cc(Br)c2nc(-c3cccs3)ccc2c1	none
CC(C)n1c2ccccc2c2nc3ccccc3nc21	CHOP inh 72
Cc1noc(C)c1CSc1nc2sc3c(c2c(=O)n1C)CCCC3	CHOP inh 76.0
O=C(CCSc1ccccc1)Nc1ccc(OCc2ccccc2)cc1	CHOP inh 75.0
Cc1ccc(-n2nnnc2Sc2nc([N+](=O)[O-])nn2C)c(C)c1	TRPM1 prom inh 73 (no result: CHOP inh)
COc1cccc(NC(=O)CN(C)C(=O)c2cc(-c3cccc(Br)c3)nc3ccccc23)c1	Peg3 promoter 71 (no result: CHOP inh)
O=c1c2cc(Cl)ccc2[nH]c(=S)n1Cc1cccs1	CHOP inh 97
C[C@H](CO)N1C[C@H](C)[C@H](CN(C)C(=O)c2ccccc2)OCc2ccccc2-c2c(n(C)c3ccccc23)C1=O	none (no result: TRPM1 prom inh, CHOP inh)
O=C(COC(=O)c1ccccc1Cc1ccccc1)NC1CCS(=O)(=O)C1 (configuration not stated)	none (no result: CHOP inh)
c1nc(SSc2ncnc3nc[nH]c23)c2[nH]cnc2n1	none (no result: CHOP inh)
O=C(NCCC1=CCCCC1)C(=O)NCC(c1ccco1)N1CCN(c2ccccc2)CC1 (configuration not stated)	CHOP inh 94
Cc1cccc(C)c1N/C=C/c1onc(C)c1[N+](=O)[O-]	none
CCOC(=O)c1sc(NC(=O)c2ccc(Cl)s2)cc1C	none
COc1ccc(CNC(=O)COC(=O)CN2C(=O)NC3(CCCC3)C2=O)cc1	none (no result: CHOP inh)
O=C(CSc1nnc2ccc(-c3ccc(F)cc3)nn12)NCC1CCCO1 (configuration not stated)	none (no result: CHOP inh)
O=C(NCc1ccc2c(c1)OCO2)c1ccc(CS(=O)(=O)Cc2cccc(Cl)c2)o1	none
O=C(Nc1ccc(C(=O)Nc2ccccc2Cl)cc1)c1cccnc1	none (no result: CHOP inh)
O=C(NC1CCN(S(=O)(=O)c2ccccc2C(F)(F)F)CC1)c1ccco1	none (no result: CHOP inh)
C=C(C)COc1ccc2c(c1)CCC1C2CCC2(C)C(=O)C(=NO)CC12 (configuration not stated)	Peg3 promoter 71, CF NFkB inh 64 (no result: CHOP inh)
Cc1ccc(NC(=O)CN2C(=O)C(=O)N(C3CCCC3)C2=O)c(Cl)c1	none (no result: CHOP inh)
CCC(=O)Oc1c(S(=O)(=O)c2ccc(C)cc2)c(C)nn1C(C)(C)C	none
CCn1c(CNc2ccc(Cl)cc2)nnc1SCC(=O)OC1CCCCC1	none
O=C(NC1CCCCC1)C(c1ccncc1)N(Cc1ccc(F)cc1)C(=O)c1ccccn1 (configuration not stated)	none (no result: CHOP inh)
CCN(CC)c1ccc2cc(-c3nc4ccccc4n3C)c(=O)oc2c1	none (no result: CHOP inh)
Cc1ccc(C(=O)COC(=O)c2ccc3c(c2)C(=O)N(c2cccc4ncccc24)C3=O)cc1	Peg3 promoter 102
COc1ccc(S(=O)(=O)N2CCCOC2CNC(=O)C(=O)NC2CCCC2)cc1 (configuration not stated)	none (no result: CHOP inh)
CC(=O)c1cccc(NC(=O)NC(C)c2ccc3c(c2)OCO3)c1 (configuration not stated)	none (no result: CHOP inh)
CCCCN(CC)c1nc(-c2ccncc2)nc2ccccc12	CHOP inh 80
Cc1ccccc1N=Cc1cc2c(cc1O)OC(N)=C(C#N)C2c1ccccc1 (configuration not stated)	CHOP inh 89.0
CCCCNC(=O)Oc1c(Br)cc2sc(=O)oc2c1Br	CHOP inh 102.7 (no result: TRPM1 prom inh, HIF-2a inh, Peg3 promoter, KKLEB cytotox, CF NFkB inh)
Cc1cccc(N2C(=O)C(Oc3ccc(Cl)cc3Cl)C2C=O)c1C (configuration not stated)	Peg3 promoter 68.8
CCSc1ncc(/C=N/Nc2ccc([N+](=O)[O-])cc2)n1C	CHOP inh 78
COc1ccc2[nH]c(=O)c(CNc3cccc(C)c3)cc2c1	CHOP inh 72.9
CCOC(=O)C1=C(c2ccccc2)NC(SCC(=O)Nc2ccc(C)cc2)=C(C#N)C1c1ccco1 (configuration not stated)	CHOP inh 94
Cc1cc(C)n(-c2ccc([N+](=O)[O-])cc2)n1	Peg3 promoter 107
Cc1ccc2c(c1)N=C(c1ccc(Cl)cc1)CO2	CHOP inh 71
COc1ccc2ncccc2c1Cc1c(OC)ccc2ncccc12	none (no result: CHOP inh)
CC(C)c1ccc(S(=O)(=O)N(C)C2(C)CCS(=O)(=O)C2)cc1 (configuration not stated)	none (no result: CHOP inh)
CCCS(=O)(=O)NC(=O)C1(C)CCCN(C(=O)c2cc(OC)c(OC)c(OC)c2)C1 (configuration not stated)	none (no result: TRPM1 prom inh, CHOP inh)
COCCn1c(SCC(=O)Nc2ccc(F)cc2)nc2c(oc3ccccc32)c1=O	KKLEB cytotox -54, CHOP inh 84
C=C(C)c1nc(Oc2ccccc2)nc(Oc2ccccc2)n1	TRPM1 prom inh inconclusive, Peg3 promoter 106 (no result: CHOP inh)
Nc1cc(-c2ccc(Br)cc2)nn1S(=O)(=O)c1cccc2nsnc12	CHOP inh 86.1 (no result: TRPM1 prom inh)
O=C(OCC(=O)c1ccc(Cl)cc1Cl)c1ccc2c(c1)C(=O)N(c1cccc3ncccc13)C2=O	none
CC12C=CC(=O)C=C1CCC1C2C(=O)C[C@@]2(C)C1CCC2(O)C(=O)CO (some centres not stated)	none (no result: CHOP inh)
N=c1c2c(ncn1Cc1ccco1)Oc1c(ccc3ccccc13)C2c1ccccc1 (configuration not stated)	Peg3 promoter 80.1, CHOP inh 88.7
Cc1cc2c(=Cc3ccc(N(C)C)cc3)c3ccccc3n2[n+]1C	TRPM1 prom inh 101, HIF-2a inh 69, Peg3 promoter 97 (no result: CHOP inh)
Cc1cc(C)c2cc(CN(Cc3nnnn3C3CCCCC3)CC3CCCO3)c(=O)[nH]c2c1 (configuration not stated)	CHOP inh 71
Cc1c(CCC(=O)NCC(=O)NCC(=O)O)c(=O)oc2cc3oc4c(c3cc12)CCCC4	none (no result: CHOP inh)
O=[N+]([O-])c1ccc(COc2ccccc2CN2CCCCC2)cc1	none (no result: CHOP inh)
COc1cccc(-n2nnnc2SCC(=O)Nc2nc3c(s2)CCCC3)c1	none
CC(NC(=O)c1ccco1)C(=O)N1CCN(c2cccc(C(F)(F)F)c2)CC1 (configuration not stated)	none (no result: CHOP inh)
CCCCCCOc1ccc(NC(=O)CC2C(=O)N(CC)C(=S)N2Cc2ccco2)cc1 (configuration not stated)	CHOP inh 91
Cc1ccc(C)c(N2CCN(C(=O)c3ccc(CSc4nc5ccncc5[nH]4)cc3)CC2)c1	CHOP inh 72.0
Cc1cc(C)nc(NS(=O)(=O)c2ccc(N/C=C/C(=O)c3ccc(Cl)cc3)cc2)n1	CHOP inh 92
